Measured values as given in PubChem BioAssay (NCI).
This is part of a sample that, as a whole, favours compounds with a hit. Of some 83,000 tested, about 20% had one in any assay.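 Percent growth is the endpoint: 0 to 100 indicates growth inhibition (40 means 60% inhibition), 0 means no net growth, and negative values indicate cell death.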 A number with no mark means an inactive call. Activity calls are given as the source filed them. Rule for the calls: active = growth percent below 10; inactive = the rest.

Tests used:
Experiment in all cases: NCI-60 one-dose screen, 48 h (100 = growth as untreated, 0 = no growth, -100 = all killed)
Settings in all cases: 10 µM unless noted
SR leukemia = tested on: SR leukemia
RPMI-8226 leukemia = tested on: RPMI-8226 leukemia
OVCAR-8 ovarian = tested on: OVCAR-8 ovarian
OVCAR-5 ovarian = tested on: OVCAR-5 ovarian
OVCAR-4 ovarian = tested on: OVCAR-4 ovarian
SK-OV-3 ovarian = tested on: SK-OV-3 ovarian
IGROV1 ovarian = tested on: IGROV1 ovarian
OVCAR-3 ovarian = tested on: OVCAR-3 ovarian
HS 578T breast = tested on: HS 578T breast
NCI/ADR-RES ovarian = tested on: NCI/ADR-RES ovarian

Row | Compound | growth (SR leukemia) | growth (RPMI-8226 leukemia) | growth (OVCAR-8 ovarian) | growth (OVCAR-5 ovarian) | growth (OVCAR-4 ovarian) | growth (SK-OV-3 ovarian) | growth (IGROV1 ovarian) | growth (OVCAR-3 ovarian) | growth (HS 578T breast) | growth (NCI/ADR-RES ovarian)
1 | COc1ccc(-c2ccc(NC(=O)Nc3ccc(Cl)c(C(F)(F)F)c3)c(C)n2)cc1 | 35.7% | 9.87% (active) | 57.4% | 89.1% | 45.1% | 68.1% | 52.9% | 27.6% | 77% | 49.8%
2 | CCN(CC)C(=O)C1CCN(C(=O)c2ccccc2)CC1 | 102% | 97.8% | 103% | 108% | 106% | 102% | 103% | 104% | 97% | 97.9%
3 | COc1cc(Cn2cc3c(c2)-c2onc(CO)c2CC3)cc(OC)c1OC | 71.8% | 79.1% | 98.7% | 103% | 98% | 112% | 96.6% | 99.4% | 80.3% | 93.8%
4 | Cc1ccc(-c2cc(-c3nnc(SCC(=O)c4ccccc4)o3)c3ccccc3n2)cc1 | 77.4% | 106% | 100% | 92% | 86% | 106% | 94.1% | 97.7% | 101% | 91.9%
5 | COc1cc2c(cc1OC)-c1c(oc3c4c(ccc3c1=O)OC(C)(C)C=C4)CO2 | 42.6% | 49.3% | 67.7% | 89.3% | 41.8% | 77.6% | 85% | 63.7% | 99.8% | 65.8%
6 | CC(C(=O)O)N1C(N)=NNC1c1ccccc1O (stereo not given) | 72.2% | 73.1% | 90.2% | 108% | 76.3% | 105% | 70.9% | 83% | 91.1% | 83.8%
7 | COc1cc2nc(C(=O)N3CCCCC3)cc(Nc3ccccc3)c2cc1OC | 81.7% | 87.6% | 98.3% | 109% | 100% | 108% | 98.3% | 93.9% | 95% | 95.4%
8 | C[C@]12CC[C@@H]3c4ccc(O)c(N)c4CC[C@H]3[C@@H]1CC[C@@H]2O | 98.1% | 85.5% | 104% | 117% | 110% | 128% | 136% | 100% | 99.2% | 105%
9 | O=c1c2ccccc2sc2c(NCCCNCCO)nc3ccccc3c12 | -25.9% (active) | -14.8% (active) | 17.7% | 76.3% | 60.4% | 69.4% | 27% | 35.2% | 34% | 31.5%
10 | CO[C@H]1/C=C/C=C/C=C/C[C@H](OC(=O)[C@@H](C)NC(=O)C2CCCCC2)[C@H](C)[C@@H](O)/C(C)=C\CCC2=CC(=O)C=C(NC(=O)C1)C2=O | 3.26% (active) | -26.5% (active) | -16.2% (active) | 3.19% (active) | -13.9% (active) | -21.3% (active) | 3.97% (active) | -19.9% (active) | -16.2% (active) | 32%
11 | C/C(=N/NC(=O)Cn1c2ccccc2c2ccncc21)c1cccs1 | 83.3% | 87.4% | 92.8% | 112% | 99.8% | 102% | 90.6% | 103% | 91.1% | 101%
12 | FC(F)(F)c1cn(CCN2CCOCC2)c2ncnc(Cl)c12 | -40.3% (active) | 99% | 18.7% | 106% | 82.4% | 101% | 13.4% | 63.3% | 81.9% | 92.8%
13 | C/C(=N/O)c1ccc(NC(=O)Cn2nc(-c3ccc(Cl)cc3)nc2N)cc1 | 81.2% | 93.4% | 81.6% | 108% | 119% | 72.6% | 89.7% | 104% | 88.5% | 99.6%
14 | O=c1c(-c2ccc3c(c2)OCO3)coc2c(CO)c(O)ccc12 | 13.4% | 2.57% (active) | 24.3% | 35.8% | 41.7% | -18.3% (active) | 5.08% (active) | -55.1% (active) | 6.65% (active) | 52%
15 | Cc1cn(-c2nc3c(c(NCc4ccccc4)n2)COCC3)c2cccc(C(N)=O)c12 | 50.8% [0.5 µM] | -15.3% [0.5 µM] (active) | 58.1% [0.5 µM] | 70.8% [0.5 µM] | 58.8% [0.5 µM] | 111% [0.5 µM] | 82.3% [0.5 µM] | 91.5% [0.5 µM] | 83.5% [0.5 µM] | 86% [0.5 µM]
16 | COc1ccc(/C=C/C(=O)c2ccc(-n3cc(CN4CCN(c5cc6c(cc5F)c(=O)c(C(=O)O)cn6C5CC5)CC4)nn3)cc2)cc1OC | -12.4% (active) | -15.8% (active) | 39.7% | 72.3% | 73.7% | 67.5% | -24.8% (active) | -16.1% (active) | 21.5% | 82%
17 | CNCCCOc1c(Br)cc(CCNC(=O)/C(Cc2ccc(OC)c(Br)c2)=N/O)cc1Br | -30.7% (active) | 8.44% (active) | 73.2% | 86.7% | 27.9% | 63.4% | 49.5% | 65.5% | 37.6% | 81.3%
18 | COc1cc(/C=C/C(=O)N2CCC=CC2=O)cc(OC)c1OC | 10.3% | -11.3% (active) | 4.06% (active) | 86.6% | 48.8% | 105% | 30.9% | 18.5% | 84.5% | 67.2%
19 | [2H]c1nc(Nc2ncc(F)c(-c3cc(F)c4nc(C)n(C(C)C)c4c3)n2)c([2H])c([2H])c1CN1CCN(CC)CC1 | 11.7% | 34.7% | 74.3% | 49.8% | 66.1% | 35.7% | 39.1% | 73.1% | 29.9% | 71%
20 | CC1OC(n2c3ccccc3c3c4c(c5c6ccccc6[nH]c5c32)C(=O)N(CCN[C@@H]2CCC[C@H]2N)C4=O)CC(O)C1O (stereo not given in full) | -19.1% (active) | -5.48% (active) | 18% | 49.2% | 24.7% | 20.1% | 22.7% | 27.7% | 30% | 77.6%
21 | N#CC(C#N)=C(C#N)c1c[nH]c2ccccc12 | 58.1% | 68.4% | 87.7% | 102% | 73.5% | 82.7% | 75.2% | 74.7% | 87.7% | 96.1%
22 | COc1ccc(NC(=O)COCCOCCNC[C@@H]2C(=O)O[C@H]3[C@H]2CC/C(COC(=O)OC/C2=C/CC[C@@]4(C)O[C@H]4[C@H]4OC(=O)[C@@H](CN(C)C)[C@@H]4CC2)=C\CC[C@@]2(C)O[C@@H]32)c(O)c1C(N)=O | 0.464% (active) | 38.4% | 32.4% | 91% | 31.3% | 79.4% | 26.6% | 0.0325% (active) | 79.2% | 101%
23 | C=CCOc1ccc(/C(Cl)=N/N=C(\Cl)c2cc(OC)c(OC)c(OC)c2)cc1 | 17% | 70.3% | 62.6% | 97.5% | 84.3% | 64.7% | 64% | 77.1% | 75.5% | 77.6%
24 | Nc1ncnc2c1c(-c1ccc(Oc3ccccc3)cc1)nn2C[C@@H]1SSC[C@H]1O | 4.41% (active) | 50.9% | 33.3% | 80.8% | 50.2% | -8.06% (active) | -10.3% (active) | 18.3% | 16.9% | 48.3%
25 | CCN(CC)CCNC(=O)c1c(C)[nH]c(/C=C2\C(=O)Nc3cc(NC(=O)NC(=O)c4ccc(OC)cc4F)ccc32)c1C | 10.6% | 75.7% | 34% | 120% | 111% | 129% | 98.5% | 111% | 84.4% | 88.3%
26 | COc1ccc(Cl)cc1NC(=O)c1cc2c(n1C)-c1nc(NC(=O)C(C)(C)C)sc1CC2 | 85.2% | 83.4% | 109% | 104% | 94.8% | 67.7% | 98.1% | 105% | 98.5% | 93.8%
27 | COc1ccc(/C=C/C(=O)/C=C(/C=C/c2ccc(OC)c(OC)c2OC)OB(F)F)c(OC)c1OC | 0.627% (active) | 2.74% (active) | 10% | 62.9% | 47.4% | 76.8% | 26.3% | 5.1% (active) | 23.6% | 32.5%
